Assay outcomes from PubChem.
A selection: hits, their analogues and other compounds. The true share with any hit is near 3.5%.
mHTT-CaM PPI inh = inhibitors of human mutant huntingtin-calmodulin interaction. AlphaScreen His-mHTT/GST-CaM binding, luminescence. actives 3.6% (n = 190,000). inhibition, % at 15 µM;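 also: 0% = both proteins with DMSO and 100% = one protein alone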
Pf apPOL inh = Pf-apPOL DNA polymerase inhibition; Recombinant Pf-apPOL, molecular beacon fluorescence, 1.5 h; inhibition, % at 10 µM; actives 0.25% (n = 210,000); AID 1794808
* = called active by the depositor; i = inactive; / = not tested or not shown; ! = a repeat was not active. Rule as the data show it: active = inhibition above about 50%; inactive = the rest.

SMILES	mHTT-CaM PPI inh	Pf apPOL inh
Cc1cccc(C(=O)N2N=C(C(F)(F)F)CC2(O)c2ccc(Br)cc2)c1 (stereo not drawn)	72*	1
CCOc1ccc(N2CC(c3nnc(NC(=O)c4ccc(Cl)cc4)o3)CC2=O)cc1 (stereo not drawn)	9	-2
Cc1ccccc1-n1c(=O)n(CC(C)C)c(=O)c2c1ncn2Cc1ccc(F)cc1	75*	-7
COc1ccc(CNCCC2(c3ccccc3)CC(C)N(C)CC2C)cc1OC (stereo not drawn)	-1	1
COc1ccccc1NC(=O)C1=C(C)Nc2nc3ccccc3n2C1c1ccccc1[N+](=O)[O-] (stereo not drawn)	40	-2
CC1(C)Oc2ccc(Br)cc2C2CC(c3cccs3)=NN21 (stereo not drawn)	59*	-3
Cc1cccn2c(=O)c3cc(C(=O)NC(C)c4ccccc4)c(=N)n(Cc4ccco4)c3nc12 (stereo not drawn)	51*	4
C=CCOc1ccc(C=Nc2ccc(OC)cc2)c(O)c1	0	-2
Cc1nc2c(C(=O)NC3CCCCC3C)cnn2c(C)c1Cc1ccccc1 (stereo not drawn)	16	-8
CCNC(=O)c1ccccc1-c1ccccc1C(=O)O	-5	-3
CNc1ccc([N+](=O)[O-])cc1-n1cc2c(c1-c1ccc(OC)cc1)c(=O)n(C)c(=O)n2C	36	-3
CC(C)(C)c1[nH]nc2c1C(c1ccco1)C(C#N)=C(N)O2 (stereo not drawn)	1	-1
CCn1ccc2sc(C)c(C(=O)N3CCN(c4ccc(F)cc4)CC3)c2c1=O	55*	-3
COc1ccc(Cl)cc1NC(=O)c1sc2ccccc2c1Cl	1	-3
CCc1cc(C(=O)COc2ccc(F)cc2)c(O)cc1O	-1	-4
COc1cccc(C(Nc2ccccn2)c2ccc3ccc(C)nc3c2O)c1OC (stereo not drawn)	69*	-30
COc1ccc(C(=O)O/N=C(\N)Cc2ccc(Cl)cc2)c(OC)c1	i	-9
COc1ccc(C(=O)N2CCc3c(c(C(=O)NCc4ccc5c(c4)OCO5)nn3C)C2)cc1	47	-7
CCOC(=O)N1CCc2nc(NC(=O)c3sc4ccccc4c3Cl)sc2C1	53*	-1
CCN=C1S/C(=C\c2ccc(-c3ccc(F)cc3)o2)C(=O)N1CC	-17	0
CCCOc1ccc(C2Nc3ccc4ncccc4c3C3=C2C(=O)CCC3)cc1 (stereo not drawn)	58*	0
Cc1cc2ncn(S(=O)(=O)c3ccccc3[N+](=O)[O-])c2cc1C	29	-1
Cc1c(CCCN)c2ccccc2n1-c1ccccc1	50*	-6
CCCn1cc(C2=CCN(C(=O)Nc3ccc4c(c3)OCCO4)CC2)c2cccnc21	59*	-4
O=S(=O)(NCc1ccccc1Cl)c1ccc2c(c1)-c1oncc1CO2	-2	0
SMILES	mHTT-CaM PPI inh	Pf apPOL inh
COc1ccc(N2C(=O)CSC2c2cccc(OC)c2OC)cc1Cl (stereo not drawn)	9	-1
CCn1cc(C(=O)Nc2ccc(OC)c(Cl)c2)c(=O)c2ccc(C)nc21	-4	-7
C=CCc1c(C)nc2nc(SCC(=O)Nc3cccc(Cl)c3)nn2c1C	31	-7
COc1cccc(OC)c1OCC(O)CN1CCN(c2ccccc2F)CC1 (stereo not drawn)	5	-4
Cc1cccc(CN2C(=O)CCc3c(C)nc(-c4ccncc4)nc32)c1	-6	4
Cc1cc2[nH]c(C(=O)N(C)C)c(CN3CCCCC3)c2s1	-6	0
Cc1noc(C)c1-n1sc(=O)n(-c2ccc(F)cc2)c1=O	/	73*
COc1cc(-c2[nH]nc3c2C(c2ccc(C(F)(F)F)cc2)C(C#N)=C(N)O3)cc(OC)c1OC (stereo not drawn)	90*	-13
NNC(=O)c1sccc1NC(=O)c1ccccc1Cl	/	-13
CC(C)N(CC#CCNC(=O)c1ccc2cc[nH]c2c1)C(C)C	0	-1
O=c1c2ccccc2nc2c3ccccc3c(NCc3cccnc3)nn12	80*	-11
CC(=O)N(C1=C(N2CCOCC2)C(=O)c2ccccc2C1=O)c1ccccc1	20	0
Cc1ccc(-c2cc(C(=O)NC(C)C(=O)NC(C)C)no2)cc1 (stereo not drawn)	-11	5
CCCN1CCN(C(=O)c2ccc3[nH]c4c(c3c2)CN(C(C)=O)CC4)CC1	8	-5
O=C(CN1CCc2ccccc2C1C(=O)N1CCCC1)N1CCN(C2CCCCC2)CC1 (stereo not drawn)	9	0
